WRN helicase inh = qHTS for Inhibitors of WRN Helicase. AID 651768, 2012. Potency, µM (series often up to 114 µM), hits mostly inhibitors. 0.46% of 360,000 active. Bifunctional 3'-5' exonuclease/ATP-dependent helicase WRN (Homo sapiens), Q14191. WRN helicase unwinding, fluorescent forked duplex, kinetic; note: nearly all actives have a fitted effect of over 55% in size
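Enzyme (20 nM final) and test compound sit together 15 min at room temperature before substrate addition. Substrate is a single-forked duplex oligonucleotide (100 nM) labelled with fluorophore and quencher, with 2 mM ATP; helicase unwinding raises red fluorescence, read kinetically.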
BLM inh = qHTS Assay for Inhibitors of Bloom's syndrome helicase (BLM). RecQ-like DNA helicase BLM (Homo sapiens), P54132. recombinant BLM DNA unwinding, fluorescence dequenching. Potency, µM (highest dose often 56.1 µM), hits mostly inhibitors. 0.2% of 350,000 active; note: nearly all actives have a fitted effect of over 35% in size
RECQ1 inh = qHTS Assay for Inhibitors of RecQ-Like Dna Helicase 1 (RECQ1). ATP-dependent DNA helicase Q1 (Homo sapiens), P46063. RECQ1 DNA unwinding, red fluorescence kinetic read. Potency, µM (series often up to 57.3 µM), hits mostly inhibitors. 0.54% of 240,000 active. AID 2549, 2010; note: nearly all actives have a fitted effect of over 30% in size
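RECQ1T1 50 nM; forked duplex (20 bp + 30-nt ss tails) 200 nM, ATP 2 mM final; pH 8.0, 2 mM MgCl2, 2.5 ug/ml poly(dI-dC); 15 min compound preincubation; discontinuous kinetic read over 2 h at RT.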
APE1 inh = qHTS Assay for Inhibitors of the Human Apurinic/apyrimidinic Endonuclease 1 (APE1) | recombinant APE1, TAMRA/BHQ-2 abasic DNA cleavage fluorescence | Potency, µM (top dose mostly 65.8 µM), usual class: inhibitors | 0.35% of 350,000 active | AID 2517, 2012; note: nearly all actives have a fitted effect of over 55% in size
Target sequence (P27695 whole entry, looked up): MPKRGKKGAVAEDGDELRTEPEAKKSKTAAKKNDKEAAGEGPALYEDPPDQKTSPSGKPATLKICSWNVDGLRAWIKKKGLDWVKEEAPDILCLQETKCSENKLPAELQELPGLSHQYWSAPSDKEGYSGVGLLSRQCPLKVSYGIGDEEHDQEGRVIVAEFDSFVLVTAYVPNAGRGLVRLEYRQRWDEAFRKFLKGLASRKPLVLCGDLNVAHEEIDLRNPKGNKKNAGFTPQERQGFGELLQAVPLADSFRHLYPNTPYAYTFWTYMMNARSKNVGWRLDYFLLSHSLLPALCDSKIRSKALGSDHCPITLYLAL
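Endonuclease cleavage of a quenched abasic-site DNA duplex (50 nM) by APE1 (0.75 nM) was tracked by TAMRA dequenching. Compounds were preincubated with enzyme 15 min at room temperature; data normalized to buffer-only and DMSO wells plus NSC13755 control.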
PI5P4K alpha inh = qHTS for Inhibitors of phosphatidylinositol 5-phosphate 4-kinase (PI5P4K); PI5P4Kalpha enzyme, ADP-Glo luminescence, 60 min; hits give low values; max response, %; 1.2% of 330,000 active; AID 652105, 2013; active = max response of -50% or lower; inconclusive = between -30% and -50%; inactive = -30% or higher; note: value at the top dose of about 77 µM
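Single end-point luminescence (ADP-Glo) quantified ADP from PI5P4Kalpha turnover; ATP 5 microM final, 1 h at RT, 0.1% CHAPS and 0.28 mM EGTA in HEPES pH 7.4.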
FEN1 inhibitor = qHTS Assay for the Inhibitors of Human Flap endonuclease 1 (FEN1) | P39748 | Recombinant FEN1 flap cleavage, fluorescence, 15 min | Potency, µM (highest dose often 114 µM), actives largely listed as inhibitors | 0.35% of 390,000 active | AID 588795, 2011; note: nearly all actives have a fitted effect of over 65% in size
Target sequence (P39748 whole entry, looked up): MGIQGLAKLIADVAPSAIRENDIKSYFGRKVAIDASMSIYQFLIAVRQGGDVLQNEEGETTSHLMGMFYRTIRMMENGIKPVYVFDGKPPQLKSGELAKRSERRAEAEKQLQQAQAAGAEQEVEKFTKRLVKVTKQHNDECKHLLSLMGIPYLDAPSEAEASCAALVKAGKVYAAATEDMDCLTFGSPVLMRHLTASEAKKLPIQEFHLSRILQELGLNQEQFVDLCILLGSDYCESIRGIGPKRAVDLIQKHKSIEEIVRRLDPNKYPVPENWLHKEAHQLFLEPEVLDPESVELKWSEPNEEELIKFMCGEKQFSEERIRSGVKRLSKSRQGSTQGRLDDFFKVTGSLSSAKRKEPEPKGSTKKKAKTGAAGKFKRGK
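Read-out was taken twice, immediately and after 15 min, following addition of 50 nM substrate to 10 nM FEN1 that had sat with test compound for 15 min at room temperature. Curves came from a four-parameter Hill model.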
Hits are given with their value; 0 = inactive; ? = inconclusive; - = not tested or not shown; [ ] = dose if it differs, or a comment. Hits are enriched below; roughly 1.5% of the tested compounds scored in any of these assays. Unless noted, calls come from the whole dose curve; as a rule, active = well fitted curve in the direction sought with a large enough effect; inconclusive = small, poorly fitted or top-dose-only effect, or another doubt; inactive = no such curve, though single readings can be large; an effect the other way counts as inactive or inconclusive.

SMILES	WRN helicase inh	BLM inh	RECQ1 inh	APE1 inh	PI5P4K alpha inh	FEN1 inhibitor
Cc1ccc(C(=O)CC2(O)C(=O)Nc3ccccc32)s1 (configuration not stated)	0	0	0	0	-55	0
CCOC(=O)C1CCN(C(=O)c2nn(-c3ccc(C)cc3)c(=O)n(C)c2=O)CC1	-	0	-	-	-	0
Cc1ccc(/C=C/c2onc(C)c2S(=O)(=O)N2CCC(C(=O)NCc3ccc(N(C)C)cc3)CC2)cc1	-	0	-	-	-	0
CC(C)=NNc1cnnc2ccc([N+](=O)[O-])cc12	0	-	-	-	-69	-
Cc1cc(C=O)cc(C)c1[N+](=O)[O-]	-	-	-	-	-	0
COc1ccc2c(c1)c1c(c(=O)n(-c3cc(Cl)ccc3C)c(=O)n1Cc1ccc(F)cc1)n2C	-	0	-	-	-	0
O=C1NC(=Nc2ccccc2)S/C1=C\c1cccs1	0	0	0	?	0	0
O=C(OCCC12CC3CC(CC(C3)C1)C2)c1ccc(NCc2cc(O)ccc2O)cc1	?	-	-	-	-59.1	?
COC(CNC(=O)c1ccc2c3c(onc13)-c1ccccc1C2=O)OC	50µM	0	0	?	0	?
O=C(Nc1ccc(Br)cc1F)N1CCC2(CC1)Oc1ccccc1C(=O)N2Cc1ccccc1F	-	0	-	-	-	0
COc1ccc(-c2cc(-c3ccccc3)nc3c2COc2ccc(F)cc2-3)cc1	-	0	-	-	-	0
O=C(Cc1cccs1)Nc1ccc(Cl)cc1	0	0	0	0	0	0
Cc1ccc(NC(=O)c2c(C)oc3ncn(CC(C)C)c(=O)c23)nc1	-	0	-	-	-	0
O=C1C=CC(=O)N1CCCCCCCCCCN1C(=O)C=CC1=O	3.2µM	-	-	-	-51	0
CC1CCN(c2nn3c(=O)c(C(=O)NCCc4ccccc4)cnc3s2)CC1	-	0	-	-	-	0
Cc1ccc(NC(=O)C2CCCN2S(=O)(=O)c2cccc3nsnc23)cc1Cl (configuration not stated)	-	0	-	-	-	0
CN(C(=O)CSc1nc2ccccc2n1CC(=O)N(C)C1CCCCC1)c1ccc(F)cc1	-	0	-	-	-	0
Cc1ccc(CC(=O)N2CCOCC2)cc1	0	0	0	0	0	0
Cc1cc(C)c2c(C)c(C(=O)N3CCC(c4nc5ccccc5s4)CC3)oc2c1	-	0	-	-	-	0
Cc1cccc(Nc2nnc(SC/C(O)=C(\C#N)c3nc4ccccc4[nH]3)s2)c1C	0	0	0	0	-59.3	0
Cc1ccc(C)c(NC(=O)C(c2ccccc2)N2Cc3ccccc3C2=O)c1 (configuration not stated)	-	0	-	-	-	0
O=[N+]([O-])c1ccc(Nc2ccccc2)c2nonc12	0	0	-	0	0	0
CC(=O)Oc1ccc(C(=O)O)cc1OC(C)=O	0	0	0	0	-	0
Cn1c(N=Nc2ccc(N3CCOCC3)cc2)[n+](C)c2ccccc21	45µM	0	0	0	?	56µM
CN1/C(=C/c2cccc[n+]2C)Sc2ccccc21	0[11.6 µM]	0	-	0	0	45µM
SMILES	WRN helicase inh	BLM inh	RECQ1 inh	APE1 inh	PI5P4K alpha inh	FEN1 inhibitor
CC(=O)Oc1ccc2occ(/C=N/c3cc(=O)[nH]c(=S)[nH]3)c(=O)c2c1	0	0	0	0	-51	0
CC(C)(C)N1C(=O)Cc2c1nc(N)c1c(N)nc(N3CCCCC3CO)c(C#N)c21 (configuration not stated)	?	?	0	0	-58.2	0
O=S(=O)(c1ccc2ncccc2c1)N1CCN(c2nc(-c3cccs3)nc3ccccc23)CC1	-	-	-	-	-	0
NC(=O)C1CCN(c2nc(-c3ccccc3)cs2)CC1	-	-	-	0	-	-
CCCCCCC[n+]1ccc(/C=C/c2c(C)[nH]c3ccccc23)c2ccccc21	-	-	-	-	-	45µM
COc1cc2c(-c3ccc(O)cc3)nc3c(c(C)nn3-c3ccccc3)c2cc1OC	?	14.1µM	0	0	0	?
COc1cccc(NC(=O)C2CCN(c3ccc(Sc4ccc(C)cc4)nn3)CC2)c1	-	0	-	-	-	0
COc1ccccc1-c1nc(NCCN2CCOCC2)c2ccccc2n1	-	0	0	0	-	-
CC(=O)N[C@@H](CC(C)C)C(=O)N[C@@H](CCCNC(=N)N)C(=O)N[C@@H](Cc1cnc[nH]1)C(=O)N[C@@H](Cc1ccc(O)cc1)C(=O)N[C@@H](CC(C)C)C(=O)N[C@@H](CC(N)=O)C(=O)N[C@@H](CC(C)C)C(=O)N[C@@H](CC(C)C)C(=O)N[C@H](C(=O)N[C@@H](CCCNC(=N)N)C(=O)N[C@@H](CCC(N)=O)C(=O)N[C@@H](CCCNC(=N)N)C(=O)N[C@@H](Cc1ccc(O)cc1)C(N)=O)[C@@H](C)O	-	0	0	0	-	-
CCN(C)c1ccc(/C=C/c2ccnc3ccccc23)cc1	-	-	-	-	-	0
CC(NC(=O)/C(C#N)=C/c1ccco1)c1ccccc1 (configuration not stated)	0	0	0	?	0	0
CCc1cc(CNC(=O)c2ccc(OC3CCN(CCc4ccccc4)CC3)cc2)on1	0	0	-	11.9µM	0	0
CC(=O)Nc1ccc(S(=O)(=O)NC(CC(=O)N(C)Cc2ccccc2)C(C)C)cc1 (configuration not stated)	0	0	0	0	-53	0
O=C(/C=C/c1cccc(Br)c1)Nc1nn[nH]n1	0	0	0	0	-68.7	0
COc1cc(C=C2C(=O)C=CC2=O)ccc1O	10µM	-	-	-	-104	-
CN=c1scc(-c2cccs2)n1/N=C/c1ccc(O)c(O)c1O	?	0	6.31µM	6.31µM	-75.4	35.5µM
O=C(NCc1cccnc1)c1cc2ccccc2oc1=O	0	0	0	0	-	0
CCS(=O)(=O)c1nn2c(N)c(/C=C3/C=CC(=O)C(OC)=C3)c(=O)nc2s1	0	0	0	0	-84	0
O=C(CSc1ncccc1C(=O)O)Nc1ccc2c(c1)OCCO2	0	0	-	0	-52	0
CC1=C(C(=O)OCc2ccccc2)C(c2cccc([N+](=O)[O-])c2)NC(=O)N1CCCCCC(=O)O (configuration not stated)	0	0	0	0	0	0
O=S(=O)(O)c1cccc2c(N=Nc3ccc(O)c4ncccc34)cccc12	22.4µM	?	-	23.8µM	-80.6	?
O=C(N/N=C/c1cccc(O)c1)N/N=C/c1cccc(O)c1	0	0	-	0	-53	0
COc1ccc(CCN2C(=O)CC(Cc3ccc(C)cc3)C2=O)cc1OC (configuration not stated)	?	0	0	0	-69	0
Cn1c(=O)[nH]c(Nc2ccc(F)cc2)c([N+](=O)[O-])c1=O	0	0	0	0	-60	0
Cc1nc2ccccc2c(=O)n1NC(=O)c1ccco1	0	0	0	0	0	0

High-throughput results deposited in PubChem by National Center for Advancing Translational Sciences (NCATS).
